Pf apPOL inh: Pf-apPOL DNA polymerase inhibition; 0.25% of 210,000 active; inhibition, % at 10 µM; Recombinant Pf-apPOL, molecular beacon fluorescence, 1.5 h
mHTT CaM bind: mHTT-calmodulin interaction abrogation; AID 1671202; 3.6% of 190,000 active; inhibition, % at 15 µM; AlphaScreen His-mHTT/GST-CaM binding, luminescence; P42858;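 also: 0% = both proteins with DMSO and 100% = one protein alone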
Numbers without * were called inactive; i = inactive; . = not tested or not shown. The full list was thinned out, with hits kept by preference. Rule as the data show it: active = inhibition above about 50%; inactive = the rest.

SMILES | Pf apPOL inh | mHTT CaM bind
Cc1cccc(NC(=O)CN2C(=O)C(c3ccc(F)cc3)=NC23CCCCCC3)c1 | -1.6 | -11.9
COc1cccc(C(=O)N2CCC3(CC2)NC(=O)c2ccc(Cl)cc2N3)c1 | 0.2 | 13.8
CN(C)c1ccc(C(CNC(=O)C(=O)NCCC2=CCCCC2)N2CCCC2)cc1 (stereo unspecified) | -1.6 | 18.2
COc1cc(N2C(=O)C3C4C=CC(C4)C3C2=O)nc(OC)n1 (stereo unspecified) | . | -8.0
Cc1ccc(C2CC(c3ccccc3)=NN2C(=O)CCC(=O)O)cc1 (stereo unspecified) | 5.3 | 6.0
CCOC(=O)C1CCc2sc(NC(=O)C3CN(c4nc5ccccc5s4)C3)nc21 (stereo unspecified) | -1.9 | 39.8
Cc1cc(C2C(C#N)=C(N)N(c3ccc([N+](=O)[O-])cc3Cl)C3=C2C(=O)CCC3)c(C)s1 (stereo unspecified) | -1.6 | 22.0
O=C(c1ccccn1)N1CCCC2(C1)Nc1cccnc1NC2=NCc1ccccc1 (stereo unspecified) | -3.9 | 1.0
O=C(Nc1ccc(F)cc1)c1ccc(C(=O)Nc2ccc(F)cc2)cc1 | -2.7 | -0.8
COc1cc(/C=C2\C(=O)Nc3ccc(Br)cc32)cc(Br)c1O | -5.6 | 100.0*
CCN(Cc1cc(-c2ccc(C)cc2C)on1)C(=O)c1ccc(C)cc1 | 1.2 | -21.8
C=CCN1C(=O)C2(Oc3ccccc3C3CC(c4ccccc4)=NN32)c2ccccc21 (stereo unspecified) | 0.5 | 7.0
CCOC(=O)C1CCC(CNC(=O)N2CC3CCCN3c3ccccc32)CC1 (stereo unspecified) | -2.3 | 65.6*
O=C(NCCn1nc(-c2cccs2)ccc1=O)C1c2ccccc2Oc2ccccc21 | -6.7 | -15.0
Cc1ccc(C(=O)N/C(=C\c2ccco2)C(=O)N2CCN(c3ccccn3)CC2)cc1C | -4.9 | 70.0*
CCc1ccc(C2CC(c3ccccc3OC)n3ncnc3N2)cc1 (stereo unspecified) | 3.1 | 1.2
O=C(Nc1cccc(Cl)c1)c1cc(S(=O)(=O)NCCc2ccc(Cl)cc2)ccc1F | -7.9 | 80.0*
O=C1NC(=O)/C(=C/c2ccccc2OCc2ccc([N+](=O)[O-])cc2)S1 | -1.8 | 1.0
Cc1cccc(NC(=O)Cn2nc(N3CCCC(C)C3)c3ccccc3c2=O)c1 (stereo unspecified) | -2.6 | 13.7
CC(=O)N1CCc2ccccc2C1C(=O)N1CCN(c2ccc(F)cc2)CC1 (stereo unspecified) | -2.4 | 13.2
OCCN=C1CCc2c1[nH]c1ccc(C3CCCCC3)cc21 | -5.0 | 58.0*
N#Cc1ccc(Nc2nc(-c3cc4ccccc4oc3=O)cs2)cc1 | 2.8 | -3.0
NCCCCCCNc1nc2c(=O)[nH]cnc2n1C1OC(CO)C(O)C1O (stereo unspecified) | . | -4.5
CC1S/C(=N\N=C\c2ccc(O)cc2)NC1=O (stereo unspecified) | . | i
COc1ccccc1CNS(=O)(=O)c1ccc(F)c(C(=O)Nc2ccc(F)c(F)c2)c1 | 1.0 | -1.0
SMILES | Pf apPOL inh | mHTT CaM bind
Cc1nn(Cc2nnc(Nc3cccc(Cl)c3)s2)c(C)c1Cl | -4.8 | -2.0
COC(=O)c1cnc2nc(C)ccc2c1Nc1ccc(F)c(Cl)c1 | -5.0 | -0.3
CCc1ccccc1NC(=O)C1CC(=O)N(CCc2c[nH]c3ccc(Cl)cc23)C1 (stereo unspecified) | -2.9 | 87.7*
O=C(CSc1nnc(-c2ccco2)c(-c2ccco2)n1)Nc1ccccc1[N+](=O)[O-] | -3.3 | 74.0*
O=C1c2ccccc2-c2c1cccc2C(=O)N1CCN(c2ccc(Cl)cc2)CC1 | 6.7 | 100.0*
O=c1[nH]nc(SCCO)c(=O)[nH]1 | -9.0 | 3.5
O=C(c1ccccc1Cl)N1CCN(c2cccc(Cl)c2)CC1 | -2.8 | 44.7
CC1=C(C(=O)Nc2ccc(Cl)cc2)C(c2ccccc2Cl)C(C#N)=C(SCC(N)=O)N1 (stereo unspecified) | 1.1 | 46.0
Cc1ccc(Cl)cc1N1CCN(C(=O)C2Oc3ccccc3NC2=O)CC1 (stereo unspecified) | 0.1 | 81.2*
COc1ccc(C(=O)Nc2nc3n(n2)C(c2ccccc2)C=C(c2ccc(Cl)cc2)N3)cc1 (stereo unspecified) | -0.2 | 62.0*
CSc1nnc(-c2nn(C)c3c2CN(C(=O)c2ccc(C(F)(F)F)cc2)CC3)n1C | -3.5 | 7.7
COc1ccccc1NC(=O)CSC1=NN2CCCC(=O)N=C2S1 | -11.3 | 2.0
COc1ccccc1NC(=O)c1c(F)cccc1Cl | 3.1 | -3.2
CN(C)C(=O)c1cccc2c1NC(c1ccc(Cl)cc1Cl)C1CC=CC21 (stereo unspecified) | -3.5 | 4.0

Screens from PubChem.
